Data taken from ChEMBL document CHEMBL3433997, “St. Jude Leishmania screening dataset” (2016).

target: Hexose transporter 1 (Plasmodium falciparum) (UniProt O97467); experiment: ST_JUDE_LEISH: Cytotoxicity at 2uM final concentration against transgenic Leishmania Mexicana promastigotes LmPfHT that are glucose transport deficient and complemented with the Plasmodium falciparum hexose transporter. Activity is measured by DNA content using SYBR green in vitro; type: functional

SMILES	inhibition [%]
O=C(Nc1ccccc1N1CCOCC1)c1ncoc1-c1ccccc1C(F)(F)F	2.36
O=C(CSc1nc(-c2ccccc2Cl)ns1)Nc1cccc(Cl)c1	1.79
CN(C)c1ccc(-c2ccc(C(=O)NC3CCN(Cc4cccc(C(F)(F)F)c4)CC3)s2)cc1	6.03
CN1CCN(c2ccc(-c3cccc(NC(=O)c4cccc(Cl)c4)c3)nn2)CC1	1.54
Clc1ccc2c(NN=Cc3ccco3)ccnc2c1	3.49
CC(=O)c1ccc(-c2ccc(C(=O)NCCCCN3CCC(c4ccc5c(c4OCC(N)=O)CCCC5)CC3)cc2)s1	0.76
CN(Cc1cc(C(F)(F)F)cc(C(F)(F)F)c1)C(=O)C1CNCC1c1ccc(F)cc1 (stereo not given)	5.75
CC(=O)c1ccc(NC(=O)CSc2nc(-c3ccccc3Cl)ns2)cc1	10.3
Nc1c2c(nc3ccc(NC(=O)CCCc4ccccc4)cc13)CCCC2	1.78
CN1C(C)(C)CC(NC(=O)c2ccc(-c3cc4cc(Cl)c(Cl)cc4[nH]3)o2)CC1(C)C	4.2
O=C(Nc1ccc(-c2cccc(-c3nc4cc(C(F)(F)F)ccc4[nH]3)c2)cc1)Nc1ccc(F)c(F)c1F	0.04
CN1CCC(N2CCN(Cc3cccc(-c4ccc(-c5nc6ccccc6[nH]5)cc4)c3)CC2)CC1	1.99
Cc1ccc(OCC2CCN(c3ncc(C(=O)NCCCN4CCCC4=O)cc3Cl)CC2)cc1	-1.22
Cc1sc(C)c(C(F)(F)F)c1CNCCCNc1cc(=O)c2ccccc2[nH]1	4.67
Cc1ccc(O)c(-c2cc(C(=O)Nc3ccc(S(=O)(=O)N4CCCC(C)C4)cc3)[nH]n2)c1 (stereo not given)	-0.51
O=C(Nc1cccc(-c2ccc(NCCCN3CCCC3)nc2)c1)c1ccccc1	6.59
N=C(N)NN=C1C=Cc2cccc3cccc1c23	2.26
c1ccc(Oc2ccc(Nc3ccnc4cc(-c5ccc(CN6CCOCC6)o5)ccc34)cc2)nc1	-1.03
CC1CCCN(c2ccc(NC(=O)c3cccs3)cc2[N+](=O)[O-])C1 (stereo not given)	1.19
CCCCCCOc1ccc(N2C(N)=NC(N)=NC2(C)C)cc1	1.46

SMILES	inhibition [%]
CC1(C)N=C(NC(=O)c2ccc([N+](=O)[O-])cc2)N=C(N)N1OCc1ccc2ccccc2c1	4.18
N#Cc1ccc(N/C(=N\c2ccc(-c3ccccc3)cc2)NCc2cccnc2)c(O)c1	1.66
CCCCNS(=O)(=O)c1ccc(NC(=O)c2cc([N+](=O)[O-])ccc2Cl)cc1	0.49
COc1ccc(-c2nc3cccnc3n2CC(=O)Nc2cc(Cl)c(Cl)cc2Cl)c(OC)c1	-1.91
Cc1cc(N(C)C2CCN(C)C2)nc(Nc2ccccc2Cl)n1 (stereo not given)	2.69
CC(C)C1CCc2nc(N)nc(N)c2C1 (stereo not given)	4.4
CCCCNC[C@@H](O)[C@H](Cc1ccccc1)NC(=O)c1cc2c3c(c1)c(CC)cn3CCS(=O)(=O)N2C	4.07
COc1cccc2c(NCCNc3ccnc4c(OC)cccc34)ccnc12	6.99
COc1c(C2CCN(CCCCNC(=O)c3ccc(-c4ccc(C#N)cc4)nc3)CC2)ccc2c1CCCC2	2.03
COCCn1c(SC(C)C(=O)Nc2cc(C(F)(F)F)ccc2Cl)nc2ccccc2c1=O (stereo not given)	-0.22
COc1cc(CNCCCNc2cc(=O)c3ccccc3[nH]2)c2c(c1)C(C)CN2C(=O)OC(C)(C)C (stereo not given)	10.7
COCCN1CCC(CN(C)CC(C)(C)c2nc(-c3ccc(Cl)c(O)c3)c(-c3ccncc3)[nH]2)CC1	5.16
C#CCOc1ccc2ccccc2c1CNCCCCCCNCc1c(OCC#C)ccc2ccccc12	2.21
CC(C)[C@H](NC(=O)c1ccc(O)c(-c2ccc(Cl)c(Cl)c2)c1)C(=O)NCCN(C)C	0.6
CCCCOC(=O)C1=C(C)NC2=C(C(=O)CCC2)C1c1ccc(OC)c(Br)c1 (stereo not given)	-0.81
COc1cc2nc(Nc3ccc4c(cnn4Cc4ccccc4)c3)nc(Nc3ccc4c(cnn4Cc4ccccc4)c3)c2cc1OC	2.44
O=C(Cn1c(CCc2cccc(F)c2F)nc(=O)c2ccccc21)N(CCN1CCCCC1)Cc1ccc(-c2ccc(C(F)(F)F)cc2)cc1	4.32
CN1CCC(NCc2ccc(-c3ccc(C(F)(F)F)cc3)cc2)CC1	-0.76
c1ccc2[nH]c(-c3ccc(-c4ccc(CNCCc5ccncc5)cc4)s3)nc2c1	5.02
c1ccc(OCCCCN2CCCCC2)cc1	0.56
